Results as given in PubChem BioAssay (NCI).
About 83,000 compounds went through this panel and 20% of them were active in at least one assay; those are over-represented in the sample as a whole.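 Cells were grown in 96-well plates and exposed to the test compound at a single concentration for 48 hours; results are reported as percent growth, with values below 10 considered active.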 A number with no mark means an inactive call. Active and inactive are the calls of the source.

Experiments:
Assay in all cases: NCI-60 one-dose screen, 48 h (100 = growth as untreated, 0 = no growth, -100 = all killed)
Settings in all cases: 10 µM unless noted
DU-145 prostate = test system: DU-145 prostate
K-562 leukemia = test system: K-562 leukemia
MALME-3M melanoma = test system: MALME-3M melanoma
MDA-MB-231 breast = test system: MDA-MB-231 breast
RXF 393 renal = test system: RXF 393 renal
SF-268 CNS = test system: SF-268 CNS
SF-295 CNS = test system: SF-295 CNS
SF-539 CNS = test system: SF-539 CNS
UACC-257 melanoma = test system: UACC-257 melanoma
M14 melanoma = test system: M14 melanoma
HCT-15 colon = test system: HCT-15 colon
HT29 colon = test system: HT29 colon
SNB-75 CNS = test system: SNB-75 CNS
SNB-19 CNS = test system: SNB-19 CNS
U251 CNS = test system: U251 CNS
PC-3 prostate = test system: PC-3 prostate
SK-MEL-5 melanoma = test system: SK-MEL-5 melanoma
UACC-62 melanoma = test system: UACC-62 melanoma
LOX IMVI melanoma = test system: LOX IMVI melanoma
SK-MEL-28 melanoma = test system: SK-MEL-28 melanoma

Row | Structure (SMILES) | growth (DU-145 prostate) | growth (K-562 leukemia) | growth (MALME-3M melanoma) | growth (MDA-MB-231 breast) | growth (RXF 393 renal) | growth (SF-268 CNS) | growth (SF-295 CNS) | growth (SF-539 CNS) | growth (UACC-257 melanoma) | growth (M14 melanoma) | growth (HCT-15 colon) | growth (HT29 colon) | growth (SNB-75 CNS) | growth (SNB-19 CNS) | growth (U251 CNS) | growth (PC-3 prostate) | growth (SK-MEL-5 melanoma) | growth (UACC-62 melanoma) | growth (LOX IMVI melanoma) | growth (SK-MEL-28 melanoma)
1 | Cc1ccc(NC(=O)c2ccc(Nc3ncnc4c3cnn4-c3cccc(F)c3)cc2)cc1 | 104% | 96.3% | 101% | 95.2% | 92.5% | 97.2% | 103% | 101% | 98% | 99% | 100% | 98.8% | 93.5% | 94.2% | 102% | 100% | 99.8% | 90.7% | 92.8% | 106%
2 | COc1cc(/C=C/C(=O)c2ccc(-n3cc(CN4CCN(c5cc6c(cc5F)c(=O)c(C(=O)O)cn6C5CC5)CC4)nn3)cc2)cc(OC)c1OC | 92.3% | 60.7% | 87.7% | 66.4% | 55.7% | 77.2% | 81.9% | 82.5% | 90.1% | 88.1% | 90.6% | 99.2% | 85.7% | 76.7% | 68.4% | 84.7% | 79.7% | 72.8% | 55.7% | 92%
3 | CNC(=O)c1cc(Oc2ccc3nc(NC(=O)NC(C)C)sc3c2)ccn1 | 98.8% | 7.14% (active) | 86.2% | 79.5% | 95.4% | 89.8% | 77.5% | 76.9% | 73.7% | 50.5% | 55.9% | 33.3% | 93.9% | 82.3% | 51.6% | 70.1% | 65.3% | 68.6% | 68.8% | 85.8%
4 | COc1ccc(C2CC(=O)Oc3c(OC)c4c(c(OC)c32)OCO4)cc1 (stereo not given) | 112% | 61.1% | 94.5% | 100% | 99.6% | 99.3% | 102% | 98.6% | 101% | 98.8% | 87.6% | 99.4% | 98.6% | 107% | 99.6% | 106% | 105% | 91.1% | 90.3% | 95.6%
5 | CCN1CCN(c2nc(NNC(=O)c3ccc(OC)cc3)nc(N3CCN(C(c4ccccc4)c4ccccc4)CC3)n2)CC1 | 72.2% | 14% | -63.7% (active) | 82.9% | 55.7% | 81.8% | 71.3% | 73.2% | 10.3% | -40.5% (active) | 22.2% | 15.6% | 45.9% | 78.3% | 39.5% | 30.2% | -74.4% (active) | 68.3% | 1.43% (active) | 64.1%
6 | C=CN(C(=O)N1CCN(c2cc3c(cc2F)c(=O)c(C(=O)O)cn3C2CC2)CC1)c1nc(-c2ccc(C)cc2)cs1 | 24.7% | 18.5% | 48.2% | 21.5% | 6.69% (active) | 26.3% | -5.02% (active) | 20.2% | 54.2% | 31.4% | 9.38% (active) | 6.66% (active) | 14.4% | 18.5% | 11.4% | 14.7% | 26.6% | 29.2% | 8.56% (active) | 42.1%
7 | COc1cc(OCc2cccc(-c3ccccc3)c2C)cc(OC)c1CN1CCCCC1C(=O)NCCOCCOCCN (stereo not given) | 65.7% | -19.8% (active) | 54.1% | 57.5% | 59% | 87% | 89.3% | 87.7% | 99.7% | -27.5% (active) | 87.9% | 5.46% (active) | 73.8% | 67.9% | 25.7% | 74.6% | 87.2% | 99.4% | -73.7% (active) | 87.7%
8 | O=c1c(Cc2ccc(F)cc2)cc(-c2ccccc2)nn1C/C(=N/O)c1ccccc1 | 79.6% | 29.2% | 35.8% | 43.1% | 28.5% | 52.6% | 31.9% | 81.9% | 53.8% | 37.5% | 44.5% | 20.3% | 57.8% | 58.3% | 34.5% | 25.9% | 36.6% | 33.6% | 53.1% | 62%
9 | NCCNc1ccc([N+](=O)[O-])cc1 | 126% | 92.4% | 115% | 122% | 123% | 110% | 128% | 107% | 115% | 106% | 108% | 101% | 96.2% | 101% | 102% | 105% | 118% | 106% | 105% | 108%
10 | NC(=O)[C@@H]1Cc2ccccc2CN1C(=O)c1ccc2c(c1)Cc1ccccc1-2 | 86% | 58.9% | 87.3% | 98.4% | 91.9% | 87.3% | 79.8% | 97.6% | 94.9% | 87.4% | 74.6% | 89.1% | 85.7% | 86.7% | 83% | 61.9% | 46.6% | -36.9% (active) | 90.8% | 116%
11 | CCOC(=O)c1c(Nc2nc3ccccc3s2)sc2c1CCC(=O)C2 | 84.8% | 10.2% | 93.9% | 79.4% | 83.6% | 71% | 86.3% | 46.8% | 92.7% | 58.6% | 45.1% | 55.4% | 74.8% | 45.8% | 20.5% | 22.2% | 61.2% | 43.1% | 40.1% | 108%
12 | O=C(Nc1ccccc1C(F)(F)F)C1=NCCCCN1 | 106% | 94.4% | 103% | 102% | 97% | 96.8% | 93.6% | 96.1% | 99% | 98.3% | 97.8% | 98.7% | 88% | 97.7% | 103% | 96.5% | 100% | 93.3% | 96.2% | 106%
13 | Cc1ccc(Nc2nc(N)nc(N)c2N=O)cc1Cl | 73.7% | 69.9% | 82.2% | 95.6% | 91.8% | 65.6% | 105% | 82% | 92.2% | 88.4% | 70.6% | 64.3% | 49.5% | 97.5% | 87% | 70.8% | 93.5% | 84.6% | 65.4% | 93.5%
14 | Cc1ccccc1NC(=O)Cn1cc(CN2CCN(c3ccnc4cc(Cl)ccc34)CC2)nn1 | 105% | 70% | 109% | 83.1% | 102% | 92.6% | 100% | 97.8% | 109% | 101% | 98.5% | 105% | 85.8% | 93.3% | 100% | 81.4% | 91.2% | 84.3% | 97.7% | 100%
15 | C/C=C(/C)C(=O)O[C@@H]1CC(C)(C)CC2C34OC(=O)[C@@]21CC[C@@]3(C)[C@]1(C)CCC2C(C)(C)C(=O)CC[C@]2(C)C1C[C@@H]4O (stereo not given in full) | 77.9% | 28.8% | 85% | 58.4% | 76% | 73.4% | 78.4% | 52.1% | 64.6% | 52.4% | 38.4% | 65.1% | 64.1% | 78.6% | 46.9% | 25.4% | 27.8% | 55.3% | 33.5% | 75.8%
